# Source: PubChem BioAssay AID1347147 (National Center for Advancing Translational Sciences (NCATS), 2019)
# Results filed as inconclusive are left out. Entries that show only a call come without a potency. Active and inactive are the calls of the source. The call rests on the fitted dose curve; in most records, active means well fitted inhibition curve with a large enough effect; inconclusive means small, poorly fitted or top-dose-only effect; inactive means no such curve, though single readings can be large or run the other way.
# Biological target: N-terminal Xaa-Pro-Lys N-methyltransferase 1 (Homo sapiens) (UniProt Q9BV86)
# Assay: qHTS Assay for Inhibitors of N-terminal methyltransferase 1 (NTMT1): MTaseGlo Confirmatory Screen, Round 2
# Conditions: NTMT1 enzyme, MTase-Glo SAH luminescence; series mostly up to 57.4 µM
# Description: Assay Submitter (PI): Rong Huang Ph.D, Purdue University, West Lafayette, IN 47907
# The N-terminal methytransferase 1 is the first methyltransferase that methylates protein alpha-N-amines and plays an important role in regulating cell mitosis, chromatin interactions and DNA repair. It is observed to be over-expressed in various cancer patient tissues like malignant melanoma and colorectal cancer tissues. Knockdown of NTMT1 in cancer cells causes cell mitotic defects and enhances sensitivity to DNA damaging chemotherapeutics. […] These critical cellular processes in which NTMT1 is implicated, coupled with emerging links to cellular dysfunction, strengthen the inference that NTMT1 is a compelling novel anticancer target. Progress have been made in understanding the molecular properties of NTMT1 and the biological consequences of protein alpha-N-terminal methylation, but there are no specific small molecule probes available for NTMT1 to fully characterize its MTase activity. To address this unmet need, a panel of assay is created and established to enable quantitative high-throughput screening (qHTS) for novel, potent, and selective small molecule NTMT1 inhibitors. Two orthogonal qHTS that use different reagents (ThioGlo vs. MTaseGlo) are developed for primary robotic screening against the NCATS chemical library of more than 400,000 small molecules. Identified inhibitors are reacquired, validated, and further characterized.
# MTaseGlo Assay is a luminescence screen that measure the activity of methyltransferases based on the reaction product S-adenosyl homocysteine (SAH). The substrate SAM is converted to SAH upon enzyme activation. MTase-Glo reagent and detection solution convert SAH to ATP and measure the light from the luciferase reaction.
# Early Translation Branch (ETB)
# National Center for Advancing Translational Sciences (NCATS)
# National Institute of Health (NIH)
# NTMT1 enzyme, substrate SPKRIA, control peptide RCC1-6 is provided by the Huang laboratory.
# In brief, 3 µL of enzyme mixture (final concentrations of 125 nM and 100 µM for NTMT1 and SAM, respectively) into all wells of a 1,536-well solid-bottom white plate (Greiner Bio One, Monroe, NC). 23 nL of DMSO or Ac-RCC1-10 (final concentration range 234 nM to 143 microM) was transferred via Wako Pin-tool (Wako Automation, Richmond, VA) and incubated (RT) for ~15 minutes. Next, 1 µL of substrate (final concentration 1 µM) or buffer was dispensed, and the reaction proceeded for 30 minutes (RT, protected from light) followed by a 1 microL addition of [5X] MTase-Glo Reagent(R). Samples were incubated (RT, protected from light) for 30 minutes to allow for SAH to be converted to ADP, followed by a 5 microL addition of [1X] MTase-Glo Detection Solution(R) to allow for ADP to be converted to ATP, which was then detected with a luciferase reaction. Samples were centrifuged for 15 seconds at 1,000 RPM's, followed by a RT incubation for 30 minutes. Plates were then read using Luminescence optics on a ViewLux detector. Data were normalized to no-enzyme (0% activity) and no-inhibitor (DMSO; 100%) controls, and the resulting percent inhibition data were fitted to a 4-parameter Hill equation using Graphpad Prism.
# Potency means the concentration at half of the fitted maximal effect.
# N-terminal Xaa-Pro-Lys N-methyltransferase 1 (Homo sapiens), sequence (Q9BV86 whole entry, looked up): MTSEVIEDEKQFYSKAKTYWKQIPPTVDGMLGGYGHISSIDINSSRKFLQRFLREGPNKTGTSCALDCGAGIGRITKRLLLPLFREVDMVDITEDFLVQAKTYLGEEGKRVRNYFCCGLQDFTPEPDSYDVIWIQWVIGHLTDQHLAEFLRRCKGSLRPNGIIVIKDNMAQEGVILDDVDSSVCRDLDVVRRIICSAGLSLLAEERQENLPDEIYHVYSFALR
row,SMILES,Potency
1,CC(C)NC[C@H](O)c1ccc(O)c(O)c1,inactive
2,Nc1nc(=S)c2ncn([C@H]3O[C@@H](CO)[C@@H](O)[C@@H]3O)c2[nH]1,inactive
3,OCCN1CCN(CC/C=C2/c3ccccc3Sc3ccc(C(F)(F)F)cc32)CC1,inactive
4,OCC1OC(n2cnc3c(=S)nc[nH]c32)C(O)C1O (stereo not given),inactive
5,Nc1ncnc2c1ncn2[C@@H]1O[C@H](CO)[C@@H](O)[C@H]1O,inactive
6,CC(C)COCC(CN(Cc1ccccc1)c1ccccc1)N1CCCC1 (stereo not given),inactive
7,Oc1ccc(C2CNCc3sccc32)cc1O (stereo not given),inactive
8,Brc1c(NC2=NCCN2)ccc2nccnc12,inactive
9,Nc1c(S(=O)(=O)O)cc(Nc2ccc(Nc3nc(Cl)nc(Nc4ccc(S(=O)(=O)O)cc4)n3)c(S(=O)(=O)O)c2)c2c1C(=O)c1ccccc1C2=O,31.6 µM (active)
10,O=C1c2c(O)cc(O)cc2OC(c2ccc(O)c(O)c2)C1O (stereo not given),inactive
11,NC(Cc1c[nH]c2ccc(O)cc12)C(=O)O (stereo not given),inactive
12,S=C(S)N1CCCC1,inactive
13,Nc1nc(Cl)nc2c1ncn2[C@@H]1O[C@H](COP(=O)(O)OP(=O)(O)OP(=O)(O)O)[C@@H](O)[C@H]1O,inactive
14,Cc1ccc(O)c(N=Nc2ccccc2)n1,14.1 µM (active)
15,COc1cc2nc(N3CCCN(C)CC3)nc(N3CCN(C)CC3)c2cc1OC,inactive
16,O=C1Nc2ccc(I)cc2/C1=C/c1cc(Br)c(O)c(Br)c1,8.91 µM (active)
17,OCC1OC(n2cnc3c(NO)ncnc32)C(O)C1O (stereo not given),inactive
18,CC[C@H](C)n1cc(C)c2c(C(=O)NCc3c(C)cc(C)[nH]c3=O)cc(-c3ccc(N4CCNCC4)nc3)cc21,inactive
19,C=CCN1CCc2c(cc(O)c(O)c2Cl)C(c2ccccc2)C1 (stereo not given),inactive
20,OCCNc1ncnc2c1ncn2[C@@H]1O[C@@H](CO)[C@H](O)[C@@H]1O,inactive

row,SMILES,Potency
1,Cc1nn(-c2ccccc2)c(C)c1/C=N/N1CCN(Cc2ccccc2)CC1,inactive
2,Clc1nccc2c1ccc1ccccc12,inactive
3,Cc1nnc(SCC2=C(C(=O)O)N3C(=O)[C@@H](NC(=O)Cn4cnnn4)[C@H]3SC2)s1,inactive
4,CN(C)C(=O)/N=N/C(=O)N(C)C,inactive
5,CCCc1cc(C)[nH]c(=O)c1CNC(=O)c1cc(-c2ccc(N3CCN(C(C)C)CC3)nc2)cc2c1cnn2C(C)C,inactive
6,COc1ccc(/C=C2\COc3ccc(C)cc3C2=O)cc1O,inactive
7,O=S(=O)(c1cccc2c(Cl)cccc12)N1CCCNCC1,inactive
8,CCC(=O)c1ccc2c(c1)N(CCCN(C)C)c1ccccc1S2,inactive
9,Oc1cc(O)c2c(c1)O[C@H](c1ccc(O)c(O)c1)[C@@H](O)C2,inactive
10,Cc1cc(C)c(/C=C2\C(=O)Nc3ccccc32)[nH]1,inactive
11,Nc1ncnc2c1ncn2[C@@H]1O[C@H](COP(=O)(O)OP(=O)(O)OC[C@H]2OC(O)[C@H](O)[C@@H]2O)[C@@H](O)[C@H]1O (stereo not given in full),inactive
12,CN(C)CCCc1cc(C(=O)Nc2ccc(-c3ccncc3)cc2)ccc1O,inactive
13,O=[N+]([O-])c1ccc(CNc2nc(NCc3cccc(C(F)(F)F)c3)nc3nc[nH]c23)cc1,inactive
14,CC(C)(C)c1ccc(S(=O)(=O)/C=C\C#N)cc1,inactive
15,O=C1NC(=O)C(c2ccccc2[N+](=O)[O-])=C1Nc1ccc(O)c(Cl)c1,inactive
16,Brc1c(Br)c(Br)c2[nH]cnc2c1Br,inactive
17,CN1Cc2c(N)cccc2C(c2ccccc2)C1 (stereo not given),inactive
18,N.N.N.N.N.N.N.N.N.N.N.N.N.N.O.O.[Ru+4].[Ru+5].[Ru+5],31.6 µM (active)
19,OC[C@H]1O[C@H](n2cnc3c(N[C@H]4CCC[C@@H]4O)ncnc32)[C@H](O)[C@@H]1O,inactive
20,CSc1nc(N)c2ncn([C@@H]3O[C@H](COP(=O)(O)OP(=O)(O)O)C(O)[C@H]3O)c2n1 (stereo not given in full),20 µM (active)
